Assay results: paper PMC7862700, “An all-to-all approach to the identification of sequence-specific readers for epigenetic DNA modifications on cytosine”

Legend:
Test in all cases: DAPPL (digital affinity profiling via proximity ligation, sequencing); 10 mM Tris-HCl pH 7.5, 50 mM NaCl, 1 mM DTT, 4% glycerol, room temperature, 30 min; GST-TFs on glutathione beads, 16-mer random dsDNA library, 0.1% formaldehyde crosslink after washing; high values mean tight binding
FLI1 = target: T1, FLI1 (Homo sapiens, UniProt Q01543 1-452); conditions: protein: recombinant; tags: N-terminal GST; dsDNA, one strand shown
T1 sequence: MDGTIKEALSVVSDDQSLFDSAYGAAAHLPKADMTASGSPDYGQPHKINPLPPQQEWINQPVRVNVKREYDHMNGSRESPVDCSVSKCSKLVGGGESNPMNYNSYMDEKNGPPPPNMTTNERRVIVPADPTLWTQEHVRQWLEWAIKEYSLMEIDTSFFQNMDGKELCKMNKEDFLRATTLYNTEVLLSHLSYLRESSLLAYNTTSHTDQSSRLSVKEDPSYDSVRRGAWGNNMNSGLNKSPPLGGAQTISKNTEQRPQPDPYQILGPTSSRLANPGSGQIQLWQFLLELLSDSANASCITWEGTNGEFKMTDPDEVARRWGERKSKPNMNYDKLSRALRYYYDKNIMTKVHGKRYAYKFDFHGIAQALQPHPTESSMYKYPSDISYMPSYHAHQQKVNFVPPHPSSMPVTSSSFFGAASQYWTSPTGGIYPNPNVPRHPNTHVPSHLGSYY
Method in brief: (§1)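 A tag-only sample was pooled with DNA-barcoded human transcription factors that had been expressed in yeast as GST fusions and captured on glutathione beads. The pools were incubated for 30 min at room temperature with 200 nmole of a random double-stranded 16-mer DNA library in Tris/NaCl/DTT/glycerol buffer, then washed, crosslinked with 0.1% formaldehyde, proximity-ligated (BsaI/T4 ligase, 1 h, 37 °C), PCR-amplified and sequenced on an Illumina NextSeq500. Binding signal is each hexamer's read frequency for a factor divided by its frequency for the tag-only sample.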

ELK1 = target: T2, ELK1 (Homo sapiens, UniProt P19419 1-428); conditions: protein: recombinant; tags: N-terminal GST; dsDNA, one strand shown
T2 sequence: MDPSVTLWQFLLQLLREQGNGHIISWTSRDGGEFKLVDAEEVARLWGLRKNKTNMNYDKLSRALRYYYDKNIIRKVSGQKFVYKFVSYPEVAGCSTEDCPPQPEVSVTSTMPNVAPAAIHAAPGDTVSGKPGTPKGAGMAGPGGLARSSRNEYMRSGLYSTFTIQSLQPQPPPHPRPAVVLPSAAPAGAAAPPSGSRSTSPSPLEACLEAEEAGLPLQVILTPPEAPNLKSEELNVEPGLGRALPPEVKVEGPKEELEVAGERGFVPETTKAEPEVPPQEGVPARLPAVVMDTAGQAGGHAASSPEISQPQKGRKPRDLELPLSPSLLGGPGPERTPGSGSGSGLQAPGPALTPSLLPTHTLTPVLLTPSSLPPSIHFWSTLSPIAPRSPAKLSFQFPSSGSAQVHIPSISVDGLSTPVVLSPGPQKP
Method in brief: as §1

GABPA = target: T3, GABPA (Homo sapiens, UniProt Q06546 1-454); conditions: protein: recombinant; tags: N-terminal GST; dsDNA, one strand shown
T3 sequence: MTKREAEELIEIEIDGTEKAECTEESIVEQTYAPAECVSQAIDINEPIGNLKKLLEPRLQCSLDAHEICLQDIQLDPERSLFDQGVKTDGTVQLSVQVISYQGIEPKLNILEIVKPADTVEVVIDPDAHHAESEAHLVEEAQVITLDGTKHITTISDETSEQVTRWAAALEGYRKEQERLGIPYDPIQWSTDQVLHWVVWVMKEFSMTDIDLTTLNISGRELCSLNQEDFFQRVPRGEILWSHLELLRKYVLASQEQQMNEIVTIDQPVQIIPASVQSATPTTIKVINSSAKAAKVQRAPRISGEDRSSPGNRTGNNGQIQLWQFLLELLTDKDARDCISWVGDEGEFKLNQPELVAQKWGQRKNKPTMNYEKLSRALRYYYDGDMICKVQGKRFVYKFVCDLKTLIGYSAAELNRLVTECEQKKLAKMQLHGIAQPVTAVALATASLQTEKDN
Method in brief: as §1

ERG = target: T4, ERG (Homo sapiens, UniProt P11308 1-479); conditions: protein: recombinant; tags: N-terminal GST; dsDNA, one strand shown
T4 sequence: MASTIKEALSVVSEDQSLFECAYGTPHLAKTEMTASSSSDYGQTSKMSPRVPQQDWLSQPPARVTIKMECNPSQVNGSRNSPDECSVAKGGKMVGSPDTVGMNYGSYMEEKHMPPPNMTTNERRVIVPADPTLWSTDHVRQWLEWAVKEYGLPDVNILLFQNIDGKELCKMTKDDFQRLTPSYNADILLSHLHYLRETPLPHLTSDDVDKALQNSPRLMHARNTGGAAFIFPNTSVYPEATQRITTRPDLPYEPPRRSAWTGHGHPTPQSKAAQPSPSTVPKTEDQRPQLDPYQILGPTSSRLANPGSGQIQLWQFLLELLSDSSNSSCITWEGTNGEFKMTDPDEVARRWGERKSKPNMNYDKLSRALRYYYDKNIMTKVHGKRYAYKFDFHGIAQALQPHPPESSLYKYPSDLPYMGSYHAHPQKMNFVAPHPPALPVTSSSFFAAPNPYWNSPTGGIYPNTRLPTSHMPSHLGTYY
Method in brief: as §1

ELF1 = ELF1 (Homo sapiens, UniProt P32519 1-619); conditions: protein: recombinant; tags: N-terminal GST; dsDNA, one strand shown
Chain of ELF1 (P32519 whole entry): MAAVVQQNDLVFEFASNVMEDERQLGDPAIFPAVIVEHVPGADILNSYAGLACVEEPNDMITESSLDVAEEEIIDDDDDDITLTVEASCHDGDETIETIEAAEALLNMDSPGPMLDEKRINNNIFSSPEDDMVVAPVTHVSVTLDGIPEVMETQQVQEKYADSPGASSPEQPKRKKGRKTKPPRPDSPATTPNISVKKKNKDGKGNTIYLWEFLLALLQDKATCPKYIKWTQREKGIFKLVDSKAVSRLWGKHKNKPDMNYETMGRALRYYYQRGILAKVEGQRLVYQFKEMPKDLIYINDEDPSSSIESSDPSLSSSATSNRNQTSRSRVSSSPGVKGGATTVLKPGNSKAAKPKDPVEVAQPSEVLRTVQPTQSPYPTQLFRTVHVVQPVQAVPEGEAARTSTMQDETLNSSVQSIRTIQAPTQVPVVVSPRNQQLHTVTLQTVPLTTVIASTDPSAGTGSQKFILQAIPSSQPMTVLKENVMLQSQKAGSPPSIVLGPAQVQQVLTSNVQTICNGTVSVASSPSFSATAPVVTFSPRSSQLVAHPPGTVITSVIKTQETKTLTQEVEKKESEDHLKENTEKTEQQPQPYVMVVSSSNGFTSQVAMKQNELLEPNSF
Method in brief: as §1

EHF = target: T5, EHF (Homo sapiens, UniProt Q9NZC4 1-300); conditions: protein: recombinant; tags: N-terminal GST; dsDNA, one strand shown
T5 sequence: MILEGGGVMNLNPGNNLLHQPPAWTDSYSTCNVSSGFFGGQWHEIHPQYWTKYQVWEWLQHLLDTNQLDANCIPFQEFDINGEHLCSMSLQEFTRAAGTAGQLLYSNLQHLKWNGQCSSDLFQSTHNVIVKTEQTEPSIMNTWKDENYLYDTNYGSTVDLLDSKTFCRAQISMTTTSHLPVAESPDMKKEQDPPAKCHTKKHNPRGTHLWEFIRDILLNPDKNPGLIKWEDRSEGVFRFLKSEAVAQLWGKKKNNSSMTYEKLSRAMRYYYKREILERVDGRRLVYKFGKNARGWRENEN
Method in brief: as §1

SPI1 = SPI1 (Homo sapiens, UniProt P17947 1-270); conditions: protein: recombinant; tags: N-terminal GST; dsDNA, one strand shown
Method in brief: as §1

SPIB = SPIB (Homo sapiens, UniProt Q01892 1-262); conditions: protein: recombinant; tags: N-terminal GST; dsDNA, one strand shown
Chain of SPIB (Q01892 whole entry): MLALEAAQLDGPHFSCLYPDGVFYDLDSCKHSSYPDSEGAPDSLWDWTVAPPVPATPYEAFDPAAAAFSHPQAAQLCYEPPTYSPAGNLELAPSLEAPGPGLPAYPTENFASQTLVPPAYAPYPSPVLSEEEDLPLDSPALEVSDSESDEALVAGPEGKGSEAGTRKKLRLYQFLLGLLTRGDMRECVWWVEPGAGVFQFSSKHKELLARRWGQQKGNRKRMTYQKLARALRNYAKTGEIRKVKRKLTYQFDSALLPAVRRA
Method in brief: as §1

ELK3 = target: T6, ELK3 (Homo sapiens, UniProt P41970 1-407); conditions: protein: recombinant; tags: N-terminal GST; dsDNA, one strand shown
T6 sequence: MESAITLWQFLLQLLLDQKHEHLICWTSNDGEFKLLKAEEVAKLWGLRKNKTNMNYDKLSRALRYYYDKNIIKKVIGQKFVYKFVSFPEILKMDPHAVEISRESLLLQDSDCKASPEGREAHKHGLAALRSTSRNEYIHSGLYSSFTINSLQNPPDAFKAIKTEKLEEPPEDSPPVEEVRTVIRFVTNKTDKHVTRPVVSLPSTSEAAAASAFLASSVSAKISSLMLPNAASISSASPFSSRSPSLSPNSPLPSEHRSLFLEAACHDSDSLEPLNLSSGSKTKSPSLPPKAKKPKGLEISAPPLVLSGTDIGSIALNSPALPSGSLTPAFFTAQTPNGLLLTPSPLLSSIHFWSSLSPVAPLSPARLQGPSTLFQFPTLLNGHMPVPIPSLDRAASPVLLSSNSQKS
Method in brief: as §1

FEV = target: T7, FEV (Homo sapiens, UniProt Q99581 1-238); conditions: protein: recombinant; tags: N-terminal GST; dsDNA, one strand shown
T7 sequence: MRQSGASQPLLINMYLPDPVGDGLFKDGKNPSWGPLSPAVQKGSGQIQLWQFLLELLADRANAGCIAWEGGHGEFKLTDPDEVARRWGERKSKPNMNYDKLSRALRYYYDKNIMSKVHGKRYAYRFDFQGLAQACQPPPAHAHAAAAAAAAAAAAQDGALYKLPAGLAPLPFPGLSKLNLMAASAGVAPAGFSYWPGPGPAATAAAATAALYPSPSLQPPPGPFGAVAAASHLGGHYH
Method in brief: as §1

ETV5 = ETV5 (Homo sapiens, UniProt P41161 1-510); conditions: protein: recombinant; tags: N-terminal GST; dsDNA, one strand shown
Chain of ETV5 (P41161 whole entry): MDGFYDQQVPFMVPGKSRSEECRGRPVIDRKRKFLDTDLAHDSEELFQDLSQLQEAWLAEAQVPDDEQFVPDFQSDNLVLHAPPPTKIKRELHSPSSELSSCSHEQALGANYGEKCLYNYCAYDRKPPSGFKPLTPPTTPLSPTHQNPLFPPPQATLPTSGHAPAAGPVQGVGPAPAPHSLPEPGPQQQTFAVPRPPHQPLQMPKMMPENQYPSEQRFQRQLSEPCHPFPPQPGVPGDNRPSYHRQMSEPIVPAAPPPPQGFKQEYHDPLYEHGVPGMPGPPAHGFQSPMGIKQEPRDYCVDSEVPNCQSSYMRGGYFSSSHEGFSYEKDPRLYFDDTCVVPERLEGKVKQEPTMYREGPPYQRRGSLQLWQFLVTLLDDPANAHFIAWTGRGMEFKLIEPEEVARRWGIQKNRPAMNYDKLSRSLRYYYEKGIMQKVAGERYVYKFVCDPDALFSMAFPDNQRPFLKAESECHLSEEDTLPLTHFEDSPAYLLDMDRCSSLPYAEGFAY
Method in brief: as §1

HSF1 = HSF1 (Homo sapiens, UniProt Q00613 1-529); conditions: protein: recombinant; tags: N-terminal GST; chain copies: 3; dsDNA, one strand shown
Chain of HSF1 (Q00613 whole entry): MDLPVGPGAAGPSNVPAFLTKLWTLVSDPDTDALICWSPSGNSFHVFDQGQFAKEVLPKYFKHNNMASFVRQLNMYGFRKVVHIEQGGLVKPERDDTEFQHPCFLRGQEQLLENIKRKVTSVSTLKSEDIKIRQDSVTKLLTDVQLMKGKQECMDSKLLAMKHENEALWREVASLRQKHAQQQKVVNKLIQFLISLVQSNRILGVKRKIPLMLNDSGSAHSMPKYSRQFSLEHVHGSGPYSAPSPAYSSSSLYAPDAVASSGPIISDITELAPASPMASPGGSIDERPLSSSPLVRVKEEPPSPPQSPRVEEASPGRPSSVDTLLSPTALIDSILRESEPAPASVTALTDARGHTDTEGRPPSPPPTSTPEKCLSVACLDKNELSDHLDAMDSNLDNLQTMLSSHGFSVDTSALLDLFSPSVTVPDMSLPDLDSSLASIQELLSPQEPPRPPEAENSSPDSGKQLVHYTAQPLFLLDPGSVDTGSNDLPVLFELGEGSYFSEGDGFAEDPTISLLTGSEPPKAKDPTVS
Method in brief: as §1

SPIC = target: T8, SPIC (Homo sapiens, UniProt Q8N5J4 1-248); conditions: protein: recombinant; tags: N-terminal GST; dsDNA, one strand shown
T8 sequence: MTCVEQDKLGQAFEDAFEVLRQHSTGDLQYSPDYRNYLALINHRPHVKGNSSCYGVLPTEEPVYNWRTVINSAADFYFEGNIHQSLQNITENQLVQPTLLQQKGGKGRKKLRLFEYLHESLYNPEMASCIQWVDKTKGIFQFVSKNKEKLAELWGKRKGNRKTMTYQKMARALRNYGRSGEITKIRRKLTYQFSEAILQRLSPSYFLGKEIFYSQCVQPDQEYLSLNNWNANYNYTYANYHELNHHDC
Method in brief: as §1

ELF4 = ELF4 (Homo sapiens, UniProt Q99607 1-663); conditions: protein: recombinant; tags: N-terminal GST; dsDNA, one strand shown
Chain of ELF4 (Q99607 whole entry): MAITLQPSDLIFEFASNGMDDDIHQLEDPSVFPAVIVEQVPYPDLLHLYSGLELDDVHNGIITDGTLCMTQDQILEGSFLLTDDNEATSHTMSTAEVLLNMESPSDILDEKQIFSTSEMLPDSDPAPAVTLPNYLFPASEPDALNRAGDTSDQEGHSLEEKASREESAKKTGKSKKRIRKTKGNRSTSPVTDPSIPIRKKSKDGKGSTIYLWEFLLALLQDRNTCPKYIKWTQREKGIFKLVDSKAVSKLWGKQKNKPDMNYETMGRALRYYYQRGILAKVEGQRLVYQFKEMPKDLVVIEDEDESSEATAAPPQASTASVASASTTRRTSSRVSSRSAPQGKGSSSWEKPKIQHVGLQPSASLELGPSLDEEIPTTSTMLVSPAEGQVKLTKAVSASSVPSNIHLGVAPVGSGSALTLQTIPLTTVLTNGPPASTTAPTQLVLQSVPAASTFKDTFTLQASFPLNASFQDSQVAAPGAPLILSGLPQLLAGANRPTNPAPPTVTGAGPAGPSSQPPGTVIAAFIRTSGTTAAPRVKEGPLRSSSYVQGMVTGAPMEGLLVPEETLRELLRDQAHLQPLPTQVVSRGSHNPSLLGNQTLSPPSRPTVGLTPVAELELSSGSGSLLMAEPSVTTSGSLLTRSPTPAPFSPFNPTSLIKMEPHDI
Method in brief: as §1

ELK4 = target: T9, ELK4 (Homo sapiens, UniProt P28324-2 1-405); conditions: protein: recombinant; tags: N-terminal GST; dsDNA, one strand shown
T9 sequence: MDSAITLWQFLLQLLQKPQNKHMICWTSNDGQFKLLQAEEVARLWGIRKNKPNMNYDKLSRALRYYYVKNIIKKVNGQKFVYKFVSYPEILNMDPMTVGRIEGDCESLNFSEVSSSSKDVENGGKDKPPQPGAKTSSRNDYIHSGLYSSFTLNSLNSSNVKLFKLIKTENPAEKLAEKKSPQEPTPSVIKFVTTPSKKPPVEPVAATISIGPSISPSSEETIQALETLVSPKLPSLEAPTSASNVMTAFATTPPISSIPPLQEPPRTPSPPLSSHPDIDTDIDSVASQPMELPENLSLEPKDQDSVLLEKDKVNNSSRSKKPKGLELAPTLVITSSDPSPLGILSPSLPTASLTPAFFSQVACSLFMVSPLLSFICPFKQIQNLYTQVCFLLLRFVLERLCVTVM
Method in brief: as §1

ETV2 = target: T10, ETV2 (Homo sapiens, UniProt O00321 1-342); conditions: protein: recombinant; tags: N-terminal GST; dsDNA, one strand shown
T10 sequence: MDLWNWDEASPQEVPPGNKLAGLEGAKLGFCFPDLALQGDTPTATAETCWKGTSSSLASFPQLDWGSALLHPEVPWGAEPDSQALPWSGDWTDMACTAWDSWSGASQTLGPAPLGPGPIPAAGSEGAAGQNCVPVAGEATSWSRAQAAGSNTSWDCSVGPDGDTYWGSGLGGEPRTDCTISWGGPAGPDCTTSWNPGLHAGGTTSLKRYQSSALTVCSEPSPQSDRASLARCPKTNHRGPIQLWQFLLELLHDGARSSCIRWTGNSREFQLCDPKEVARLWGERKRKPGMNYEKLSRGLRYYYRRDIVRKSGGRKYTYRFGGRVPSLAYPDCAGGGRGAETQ
Method in brief: as §1

ELF3 = target: T11, ELF3 (Homo sapiens, UniProt P78545 1-371); conditions: protein: recombinant; tags: N-terminal GST; dsDNA, one strand shown
T11 sequence: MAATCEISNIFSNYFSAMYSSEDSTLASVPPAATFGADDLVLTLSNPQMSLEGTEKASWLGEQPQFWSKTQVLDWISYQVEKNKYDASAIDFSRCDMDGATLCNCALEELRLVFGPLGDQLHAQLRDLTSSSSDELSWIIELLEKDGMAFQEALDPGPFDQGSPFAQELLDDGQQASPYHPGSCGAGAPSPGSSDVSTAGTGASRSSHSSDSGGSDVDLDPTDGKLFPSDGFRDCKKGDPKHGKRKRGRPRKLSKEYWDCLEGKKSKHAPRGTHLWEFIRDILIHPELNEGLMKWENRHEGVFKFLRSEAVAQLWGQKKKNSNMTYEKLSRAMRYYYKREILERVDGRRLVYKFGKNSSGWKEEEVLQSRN
Method in brief: as §1

CRX = CRX (Homo sapiens, UniProt O43186 1-299); conditions: protein: recombinant; tags: N-terminal GST; dsDNA, one strand shown
Chain of CRX (O43186 whole entry): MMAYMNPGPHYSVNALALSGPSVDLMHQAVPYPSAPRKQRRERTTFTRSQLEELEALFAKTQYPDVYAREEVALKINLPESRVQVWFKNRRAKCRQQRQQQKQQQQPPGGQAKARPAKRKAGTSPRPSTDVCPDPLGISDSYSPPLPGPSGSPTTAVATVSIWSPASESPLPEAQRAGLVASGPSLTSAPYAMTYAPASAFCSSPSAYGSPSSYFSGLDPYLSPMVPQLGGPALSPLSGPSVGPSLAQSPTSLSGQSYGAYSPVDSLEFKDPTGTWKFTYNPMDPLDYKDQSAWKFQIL
Method in brief: as §1

ETV1 = ETV1 (Homo sapiens, UniProt P50549 1-477); conditions: protein: recombinant; tags: N-terminal GST; dsDNA, one strand shown
Chain of ETV1 (P50549 whole entry): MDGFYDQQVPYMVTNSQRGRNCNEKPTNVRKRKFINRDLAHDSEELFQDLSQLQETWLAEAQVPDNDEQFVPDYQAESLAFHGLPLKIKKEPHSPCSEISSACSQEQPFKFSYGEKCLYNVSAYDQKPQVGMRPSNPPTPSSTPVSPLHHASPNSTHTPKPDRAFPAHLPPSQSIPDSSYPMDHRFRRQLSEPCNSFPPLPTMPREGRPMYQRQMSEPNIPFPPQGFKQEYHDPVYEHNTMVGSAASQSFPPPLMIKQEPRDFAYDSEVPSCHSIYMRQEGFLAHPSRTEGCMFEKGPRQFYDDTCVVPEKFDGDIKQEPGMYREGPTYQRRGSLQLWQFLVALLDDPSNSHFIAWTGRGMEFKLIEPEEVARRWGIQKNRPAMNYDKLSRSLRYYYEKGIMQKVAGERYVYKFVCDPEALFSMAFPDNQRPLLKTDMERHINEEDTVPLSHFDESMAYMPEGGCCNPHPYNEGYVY
Method in brief: as §1

For CAAATA, the binding signal (FLI1) was 1.04 fold enrichment (6-mer frequency, TF over GST control), the binding signal (ELK1) was 1.13 fold enrichment (6-mer frequency, TF over GST control) and the binding signal (GABPA) was 1.18 fold enrichment (6-mer frequency, TF over GST control). The binding signal (ERG) was 1.19 fold enrichment (6-mer frequency, TF over GST control), the binding signal (ELF1) was 1.17 fold enrichment (6-mer frequency, TF over GST control) and the binding signal (EHF) was 1.14 fold enrichment (6-mer frequency, TF over GST control). The binding signal (SPI1) was 1.14 fold enrichment (6-mer frequency, TF over GST control), the binding signal (SPIB) was 1.19 fold enrichment (6-mer frequency, TF over GST control) and the binding signal (ELK3) was 1.11 fold enrichment (6-mer frequency, TF over GST control). For the same sequence, the binding signal (FEV) was 1.14 fold enrichment (6-mer frequency, TF over GST control), the binding signal (ETV5) was 1.14 fold enrichment (6-mer frequency, TF over GST control) and the binding signal (HSF1) was 1.14 fold enrichment (6-mer frequency, TF over GST control). The binding signal (SPIC) was 1.09 fold enrichment (6-mer frequency, TF over GST control), the binding signal (ELF4) was 1.16 fold enrichment (6-mer frequency, TF over GST control) and the binding signal (ELK4) was 1.02 fold enrichment (6-mer frequency, TF over GST control). The binding signal (ETV2) was 1.06 fold enrichment (6-mer frequency, TF over GST control), the binding signal (ELF3) was 1.4 fold enrichment (6-mer frequency, TF over GST control) and the binding signal (CRX) was 1.24 fold enrichment (6-mer frequency, TF over GST control). The binding signal (ETV1) was 1.12 fold enrichment (6-mer frequency, TF over GST control).
